D2 PAM-1: Beta-Arrestin HTS for Positive Allosteric Modulators of the Human D2 Dopamine Receptor: Potentiators; AID 624464, 2012; 0.23% of 360,000 active; potentiation, % (no concentration beside the values); D(2) dopamine receptor (Homo sapiens), P14416; DiscoveRx D2 beta-arrestin cells, luminescence, 90 min; 100% = 57 uM dopamine signal; in the data active means potentiation above about 50%; inconclusive means mostly about 30% to 49%
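PathHunter D2 cells, attached overnight at 37 deg C, received compound in DMSO plus dopamine at EC20 (50 nM final) for 90 min at 37 deg C. Beta-arrestin recruitment was read as luminescence after 1 h with detection reagent at ambient temperature.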
D2 ag-1: HTS Assay for Allosteric Agonists of the Human D2 Dopamine Receptor: Primary Screen for Agonists | activation, % at 2 µM | HEK293 T-REx D2 cells, calcium flux agonist mode | 0.53% of 340,000 active | D(2) dopamine receptor (Homo sapiens), P14416 | AID 485358, 2010;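 active means activation over 3 SD above normal in the single-dose calcium agonist read, cut at about 30% in these data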; further: 0% is about no effect
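Agonism is scored from calcium flux in a force-coupled, inducible HEK293 cell line expressing D2, read kinetically for 180 s after compound addition against dopamine controls.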
D2 ag-2: Beta-Arrestin HTS for Positive Allosteric Modulators of the Human D2 Dopamine Receptor: Agonists. D(2) dopamine receptor (Homo sapiens), P14416. DiscoveRx PathHunter D2 beta-arrestin, luminescence, 90 min; 100% = 57 uM dopamine signal. activation, % (no concentration beside the values). 0.084% of 360,000 active. AID 624465, 2012; in the data active means activation above about 40%; inconclusive means between about 15% and that limit
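DiscoveRx PathHunter D2 beta-arrestin cells (2,100/well) attached overnight, then compound-stimulated 90 min at 37 C in HBSS/10 mM HEPES/0.1% Tween-20 buffer; beta-galactosidase complementation read by luminescence after 1 h at ambient temperature. Dopamine 57 uM final (EC100) as control.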
D2 antag: HTS Assay for Allosteric Antagonists of the Human D2 Dopamine Receptor: Primary Screen for Antagonists | inhibition, % at 10 µM | AID 485344, 2010 | HEK293 TREx D2 cells, calcium flux, dopamine EC80 | D(2) dopamine receptor (Homo sapiens), P14416 | 2% of 340,000 active; in the data active means inhibition above about 30%; inactive means below that, where a call was filed; further: 0% is about no effect
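HEK293 T-REx D2 cells, tet-induced, calcium dye no-wash. Cpd pintool add, 180 s kinetic, then EC80 DA, 180 s kinetic. Ca flux read.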
D2 PAM-2: HTS Assay for Positive Allosteric Modulators of the Human D2 Dopamine Receptor: Primary Screen for Potentiators; HEK293 T-REx D2, calcium flux, EC20 dopamine potentiation; D(2) dopamine receptor (Homo sapiens), P14416; 0.34% of 340,000 active; potentiation, % at 10 µM;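 active means potentiation over 3 SD above the plate norm, cut at about 30% in these data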; further: 0% is about no effect
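Tetracycline-induced HEK293 T-REx cells force-coupled to calcium signalling expressed D2; compounds were pin-added after a 10 s baseline, read kinetically 180 s, then an EC20 dopamine challenge followed with a further 180 s calcium read.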
D3 arrestin ag: qHTS of D3 Dopamine Receptor Agonist: D3 Dopamine Receptor B-arrestin Agonist Confirmatory Assay; shares compounds with D2 ag-1; DiscoveRx D3 beta-arrestin cells, luminescence, 90 min; Potency, µM (series often up to 76.9 µM), inactives show at the top dose activation, usual class: activators; 4% of 2,300 active;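 further: potency means the concentration at half of the fitted maximal effect; 100% = dopamine control response; nearly all actives have a fitted effect of over 70% in size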
Target sequence (P35462 whole entry, looked up): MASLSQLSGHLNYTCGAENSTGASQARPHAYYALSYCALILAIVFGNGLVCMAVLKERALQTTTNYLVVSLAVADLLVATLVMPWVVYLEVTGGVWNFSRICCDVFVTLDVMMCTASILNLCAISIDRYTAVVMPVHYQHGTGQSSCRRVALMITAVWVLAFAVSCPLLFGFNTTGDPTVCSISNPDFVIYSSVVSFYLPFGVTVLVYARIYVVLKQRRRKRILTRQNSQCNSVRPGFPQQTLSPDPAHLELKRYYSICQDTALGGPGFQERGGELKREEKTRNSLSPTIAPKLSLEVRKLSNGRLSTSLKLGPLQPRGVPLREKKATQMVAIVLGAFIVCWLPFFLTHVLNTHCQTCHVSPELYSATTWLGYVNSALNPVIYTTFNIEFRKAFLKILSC
D2 ag-3: qHTS of D3 Dopamine Receptor Agonist: D2 Dopamine Receptor B-arrestin Agonist Counterscreen. DiscoveRx PathHunter D2 beta-arrestin, luminescence, 90 min; response scale: percent relative to full dopamine signal. Potency, µM (highest dose often 76.9 µM), for the others: at the top dose activation, hits mostly activators. 5.9% of 2,300 active. shares compounds with D2 ag-1. AID 720507, 2013; further: potency means the concentration at half of the fitted maximal effect; % of control where 0% means no effect; nearly all actives have a fitted effect of over 70% in size
Starred values were filed as active, the others as inactive; ? = inconclusive; / = no result shown. This is a sample that favours compounds with a hit; in the whole collection about 2.4% have one here. Unless noted, the call rests on the fitted dose curve; in most records, active means well fitted activation curve with a large enough effect; inconclusive means small, poorly fitted or top-dose-only effect; inactive means flat fitted curve, though single readings scatter.

SMILES	D2 PAM-1	D2 ag-1	D2 ag-2	D2 antag	D2 PAM-2	D3 arrestin ag	D2 ag-3
Cc1cc(Cl)ccc1NC(=O)CN(c1ccccc1Br)S(C)(=O)=O	/	-1	/	/	-5	/	/
CC1CCC(NC(=O)CCNS(=O)(=O)c2ccccc2)CC1 (configuration not stated)	2	1	-2	12	-8	/	/
CCSc1nnc2c(n1)OC(CC)N(C(C)=O)c1ccccc1-2 (configuration not stated)	/	/	/	/	11	/	/
Nc1c(C(=O)c2ccc(Cl)cc2)sc2nsc(SCCN3CCOCC3)c12	-4	16	-1	-8	11	2%	2%
O=C(CSc1nncs1)NNC(=O)c1ccco1	-4	0	-4	0	-5	-1%	-1%
COc1ccc(/C(O)=C/c2nc3ccc(C(=O)NCCc4cccc(C)c4)cc3[nH]c2=O)cc1OC	-3	18	4	-12	4	-18%	?
COC(=O)c1ccc(N/C=C/C(=O)c2ccccc2)cc1	1	0	-2	18	12	-5%	-4%
Cc1ccc(NC(=O)Cc2ncc(C(F)(F)F)cc2Cl)cc1Cl	-17	0	-1	44*	-7	/	/
O=C1C=C(c2ccccc2)C[C@@H](c2ccc(Cl)cc2)C1	-5	1	5	11	4	-8%	-2%
O=C(c1ccco1)N1CCN(Cc2ccccc2F)CC1	19	78*	75*	80*	-23	?	?
Nc1c(N(CCC2=CCCCC2)C(=O)COc2ccc(F)cc2)c(=O)[nH]c(=O)n1Cc1ccccc1	-3	1	0	-13	-9	/	/
COc1ccc(CC2(CO)CCN(Cc3cc4ccccc4o3)CC2)cc1	18	/	62*	/	/	?	11µM*
Cc1cccc(NC(=O)c2nc[nH]c2C(=O)N[C@@H](C)c2ccccc2)c1	-15	0	-2	-4	9	-3%	-4%
CC(=O)N1C(O)CC(C)N1c1ccccc1 (configuration not stated)	8	0	2	0	-3	2%	-3%
O=C(CN1CCC(n2nnc3cc(F)ccc32)CC1)NNC(=O)c1ccccc1	-19	0	-3	9	16	/	/
CCNc1nc(NCC)nc(N(C#N)C(C)C)n1	-2	0	-2	7	9	/	/
CC(C)c1ccc(OCC(O)CN2CCN(c3ccccc3)CC2)cc1 (configuration not stated)	-8	54*	?	78*	-26	-4%	?
O=C(CCc1nc2ccccc2c(=O)[nH]1)Nc1ccc(F)cc1	-21	-1	-1	16	-4	/	/
CC(=O)c1cccc(NC(=O)c2sc(-n3nc(C)c(Cc4ccc5c(c4)OCO5)c3C)nc2C)c1	/	-2	/	/	16	/	/
COc1cc(/C=N/Nc2cc(C)nc(NS(=O)(=O)c3ccccc3)n2)ccc1O	5	-1	-1	26	-2	10%	-2%
CCOC(=O)C1CCN(Cc2cccc(OC)c2)CC1	-3	76*	?	44*	-27	-16%	24%
O=C(CSc1cccc(C(F)(F)F)c1)NC(=O)c1ccccc1	-13	-2	-2	0	-7	/	/
Cc1cccc(OCc2nc(CC(=O)Nc3ccc(Cl)cc3)cs2)c1	/	-1	/	/	0	/	/
CCOc1ccc(NC(=S)NCc2ccc3[nH]c(C)cc3c2)cc1	-14	-1	0	18	-7	/	/
O=C(NCCCN1CCN(c2cccc(Cl)c2)CC1)c1ccc(N2CCCC2=O)cc1	-2	0	3	-14	-2	/	/
SMILES	D2 PAM-1	D2 ag-1	D2 ag-2	D2 antag	D2 PAM-2	D3 arrestin ag	D2 ag-3
Clc1ccc(CN2CCN(c3ncccn3)CC2)cc1Cl	20	80*	65*	77*	-35	?	14µM*
CN(CC(=O)NCCc1ccccc1)S(=O)(=O)c1cccs1	-5	0	-5	11	-8	/	/
Cc1cccc(/C=N/NC(=O)NC2CCCCC2)c1	-7	3	-6	26	-10	-3%	-3%
COCc1ccc(-c2ccc3c(c2)c(C#Cc2ccsc2)c(-c2cc(OC)cc(OC)c2)n3C)cc1	-4	1	-1	-20	-8	-5%	-4%
Cc1cc(C)nc(N2CCC(C(=O)NCc3cccs3)CC2)n1	-5	31*	-2	-8	-6	-1%	-6%
COc1ccc(NC(=O)NCCCN2CCN(c3ccccc3F)CC2)cc1	-4	82*	6	92*	-25	?	24%
O=S(=O)(Nc1cccc(S(=O)(=O)N2CCOCC2)c1)c1ccc2c(c1)OCCO2	2	2	-4	0	5	/	/
CCN(C(=O)c1cc2c(=O)oc3ccccc3c2s1)c1ccccc1F	/	1	/	/	/	/	/
N#Cc1ccc(C2=CC(=O)C[C@H](c3ccc(F)cc3)C2)cc1	-13	0	1	-11	8	3%	1%
CCCNC(=O)C(Cc1cccc(C#N)c1)NC(=O)c1ccc(C#N)cc1 (configuration not stated)	-55	-1	-3	-1	-6	-5%	-6%
Cn1ccc2ccc(C3=CC(=O)C[C@H](c4ccc(F)cc4)C3)cc21	-5	-1	-3	-10	-12	-5%	1%
COc1ccc(S(=O)(=O)N(CC(=O)Nc2ccc(F)c(Cl)c2)c2ccc(C)cc2)cc1OC	/	0	/	/	10	/	/
